Only some compounds are listed: those with a hit (about 9.2% of all), similar ones and a draw of the others.
ELG1 genotoxic: qHTS screen for small molecules that induce genotoxicity in human embryonic kidney (HEK293T) cells expressing luciferase-tagged ELG1 | HEK293T ELG1-luciferase reporter, luminescence, 16 h | Potency, µM (doses to about 46 µM), inactives show top-dose activity change, positive = activation, actives largely listed as activators | 330,000 tested, 1.3% active; further: % of control where 0% means no effect; nearly all actives have a fitted effect of over 60% in size
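Quantitative HTS format in 1536-well plates. HEK293T ELG1-luciferase reporter cells receive test compound and are incubated 16 hr at 37 °C, 5% CO2; ONE-Glo added, 30 min room temperature, then luminescence read.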
Rab9 promoter act: qHTS Assay for Rab9 Promoter Activators; 320,000 tested, 2.8% active; Huh7 Rab9 promoter-luciferase reporter, luminescence, 24 h; AID 485297, 2010; Potency, µM (doses to about 9.22 µM), without a hit: top-dose activation, negative = inhibition, usual class: activators; further: % of control where 0% means no effect; nearly all actives have a fitted effect of over 60% in size
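Measured in stably transfected Huh7 cells bearing a Rab9 promoter–luciferase construct: 24 h compound treatment at 37 °C, followed by luminescence detection.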
FLuc modulator: qHTS profiling assay for firefly luciferase inhibitor/activator using purifed enzyme and Km concentrations of substrates (counterscreen for miR-21 project). AID 588342, 2011. 360,000 tested, 6.9% active. purified FLuc, Km substrates, luminescence inhibition. Luciferin 4-monooxygenase (Photinus pyralis), P08659. Potency, µM (highest dose often 57.5 µM), without a hit: top-dose activity change, negative = inhibition, usual class: inhibitors;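 further: plate controls were vehicle for no effect and reference inhibitor for full effect; nearly all actives have a fitted effect of over 55% in size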
Target sequence (P08659 whole entry, looked up): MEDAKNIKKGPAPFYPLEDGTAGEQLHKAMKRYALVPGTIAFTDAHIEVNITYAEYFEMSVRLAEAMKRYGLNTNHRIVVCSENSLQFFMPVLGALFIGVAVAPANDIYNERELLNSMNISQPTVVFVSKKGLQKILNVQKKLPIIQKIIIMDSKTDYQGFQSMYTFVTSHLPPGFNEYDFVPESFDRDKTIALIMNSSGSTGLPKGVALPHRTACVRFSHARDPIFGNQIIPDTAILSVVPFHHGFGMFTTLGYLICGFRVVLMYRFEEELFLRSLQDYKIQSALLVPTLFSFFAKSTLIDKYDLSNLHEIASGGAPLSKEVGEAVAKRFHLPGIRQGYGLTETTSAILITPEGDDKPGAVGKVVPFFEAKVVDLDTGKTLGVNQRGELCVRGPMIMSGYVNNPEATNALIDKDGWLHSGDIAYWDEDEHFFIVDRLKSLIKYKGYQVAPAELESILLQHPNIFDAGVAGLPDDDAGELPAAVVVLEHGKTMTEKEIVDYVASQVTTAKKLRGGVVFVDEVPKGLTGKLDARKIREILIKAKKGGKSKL
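Biochemical qHTS of compounds, final roughly 60 µM downward over six points, against 10 nM purified firefly luciferase using Km concentrations of substrates (10 uM D-luciferin, 10 uM ATP) in Tris acetate pH 7.5 buffer; luminescence output.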
SMN2 splice enh: qHTS Assay for Enhancers of SMN2 Splice Variant Expression. HEK293 SMN2-luciferase splicing reporter, luminescence, 30-36 h. Potency, µM (series often up to 46.1 µM), without a hit: at the top dose activity change, positive = activation, actives largely listed as activators. 210,000 tested, 2.8% active. AID 1458, 2008; further: % of control where 0% means no effect; nearly all actives have a fitted effect of over 55% in size
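HEK293 cells carry an SMN2 minigene-luciferase reporter in which exon 7 inclusion puts luciferase in frame. Cells were seeded at 2000 cells/well, attached for 10-12 hours, then exposed to compounds for 30-36 hours at 37C before ONE-Glo luminescence.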
NPC1 prom act: qHTS Assay for NPC1 Promoter Activators; Huh7 NPC1 promoter luciferase reporter, 24 h; Potency, µM (series often up to 9.22 µM), without a hit: at the top dose activation, hits mostly activators; 320,000 tested, 2.4% active; AID 485313, 2010; further: % of control where 0% means no effect; nearly all actives have a fitted effect of over 60% in size
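Luminescence from an NPC1 promoter-driven luciferase reporter in stably transfected Huh7 cells was measured after 24 h compound treatment at 37 °C, followed by 10 min ambient incubation with luciferase detection reagent.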
ELG1 repair inh: qHTS screen for small molecules that inhibit ELG1-dependent DNA repair in human embryonic kidney (HEK293T) cells expressing luciferase-tagged ELG1; HEK293T ELG1-luciferase reporter, luminescence, 16 h; DNA damage induced by 5-fluorouridine; Potency, µM (top dose mostly 46.1 µM), for inactives: at the top dose activity change, negative = inhibition, hits mostly inhibitors; 330,000 tested, 2.3% active; AID 504467, 2011; further: on the % scale 0 is the no-effect control and ±100 the full control effect; nearly all actives have a fitted effect of over 55% in size
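Luminescence from the luciferase reporter, measured 30 min after ONE-Glo reagent at room temperature, was the read-out. Beforehand, 2,000 cells per well were exposed for 16 hr at 37 °C to 5-fluorouridine together with compound or vehicle.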
Numbers without * were called inactive; ? = inconclusive; . = no result shown; ! = a repeat was not active; [ ] = dose if it differs, or a comment. The call rests on the fitted dose curve; in most records, active means well fitted curve in the direction sought with a large enough effect; inconclusive means small, poorly fitted or top-dose-only effect, or another doubt; inactive means no such curve, though single readings can be large; an effect the other way counts as inactive or inconclusive. Potency means the concentration at half of the fitted maximal effect.

SMILES	ELG1 genotoxic	Rab9 promoter act	FLuc modulator	SMN2 splice enh	NPC1 prom act	ELG1 repair inh
N.N.N.N.N.N.N.N.N.N.N.N.N.N.O.O.[Ru+4].[Ru+5].[Ru+5]	.	-11%[46.1 µM]	.	.	-12%[46.1 µM]	.
Cc1cc(C(=O)N/N=C/c2ccc([N+](=O)[O-])cc2)c(C)o1	7%	11%	27µM*	3%	11%	?
Oc1[nH]c(N=C2N=c3ccccc3=N2)c2ccccc12	6.5µM*	?	1.3µM*	.	3.2µM*	?
COc1ccc(C(=O)COC(=O)CCn2nnc(-c3cccc(O)c3OC)n2)cc1	11%	4%	9.5µM*	-1%	-1%	0%
Cc1cc(C)nc(N/N=C/c2ccccc2Cl)n1	15%	?	?	.	22%	?
COc1ccc(N2CCN(CC(O)c3c[nH]c4ccc(OC)cc34)CC2C)cc1 (stereo not drawn)	-3%	-3%	0%	-3%	0%	23µM*
O=C(Nc1nc(-c2ccccn2)cs1)c1ccccc1-n1cnnn1	10%	-26%	?	.	-11%	2.6µM*
CC(C)(C)n1ncc2c(=O)n(Cc3cccc(C#N)c3)cnc21	.	.	3%	.	.	.
CN(C)c1ccc(C2=NOC(CN3C(=O)c4ccccc4S3(=O)=O)C2)cc1 (stereo not drawn)	?	0.63µM*	3µM*	13µM*	3.2µM*	?
CCN1CCN(c2c(S(=O)(=O)c3ccc(Cl)cc3)cnc3ccccc23)CC1	.	.	-5%	-11%	.	.
Cc1ccc(O)c(NC(=S)NC(=O)CC(C)C)c1	?	?	17µM*	13µM*	?	?
Cc1ccc(CNC(=O)c2cc(-c3ccc(C)c(C)c3)nc3ccccc23)cc1	.	.	-18%	.	.	.
CCN(C(=O)C1CCCN(c2ncnc3c2nc2n3CCCCC2)C1)c1cccc(C)c1 (stereo not drawn)	.	.	-10%	.	.	.
O=C(NCCCN1CCCC1=O)c1ccc(Cl)c(S(=O)(=O)N2CCCCC2)c1	1%	2%	0%	.	-3%	-3%
CC(C)Cc1nnc(NC(=O)Nc2ccccc2)s1	?	3.2µM*	17µM*	11µM*	?	?
O=C(CSc1n[nH]c(-c2cccs2)n1)N1CCOCC1	1%	.	.	.	.	?
CC(C)(C)c1ccc(C(=O)Nc2ccc(C=C(C#N)C#N)cc2)cc1	?	0.5µM*	4.8µM*	?	?	?
CCOC(=O)c1c[nH]c2ccc3ccccc3c2c1=O	-4%	0%	?	.	-1%	-5%
CC(=O)N1CCOc2cc(S(=O)(=O)NCc3ccccc3Cl)c(Cl)cc21	.	-5%	8%	.	-25%	.
C/C(=N\NS(=O)(=O)c1ccc([N+](=O)[O-])cc1)c1ccc2c(c1)OCO2	2%	6%	-2%	.	-3%	4%
O=C(O)CCC(=O)Nc1ccc(C(=O)OC2CCCCC2)cc1	0%	-7%	13µM*	-15%	-4%	?
COCCn1c(=O)c(-c2cc(F)cc(F)c2)nc2cnc(OCc3ccccc3)nc21	.	.	.	-2%	.	.
Cc1c(Cl)cccc1NC(=O)Cn1c(=O)n(Cc2ccco2)c(=O)c2sc3ccccc3c21	.	.	0%	3%	.	.
O=c1ccc(/C=C/c2ccccc2)nn1Cc1ccccc1	-1%	1%	-1%	-17%	1%	-6%
Cn1ncc(Br)c1C(=O)N/N=C/c1ccc(OS(=O)(=O)c2ccccc2)cc1	6%	-1%	1%	2%	3%	1%
SMILES	ELG1 genotoxic	Rab9 promoter act	FLuc modulator	SMN2 splice enh	NPC1 prom act	ELG1 repair inh
Clc1ccc(-c2c[nH]c3ccccc23)nn1	5%	20%	?	23%	6%	30%
Cc1cccc(C)c1OCC(=O)Nc1ccc2c(c1)OCCO2	?	17%	?	.	13%	?
O=C(C1COc2ccccc2O1)N1CCN(Cc2ccc(Br)cc2F)CC1 (stereo not drawn)	-28%	-2%	2%	.	1%	-14%
COc1cc2c(cc1OC)C(COc1ccc3c(C)cc(=O)oc3c1)N(C(=O)c1ccc(C)cc1)CC2 (stereo not drawn)	.	.	2%	2%	.	.
Cc1cc(/C=C(/C#N)c2nc3ccccc3[nH]2)c(C)n1-c1cccc([N+](=O)[O-])c1	-1%	5%	5.4µM*	-17%	10%	15µM*
COC(=O)c1ccc(C2OCC(C)(C)CO2)cc1	19%	?	27µM*	?	?	?
CCOc1ccc(NS(=O)(=O)c2ccc3[nH]cc(C(=O)NCC4CCCO4)c(=O)c3c2)cc1 (stereo not drawn)	3%	-3%	27µM*!	1%	?	-5%
COC(=O)c1ccc2nc(-c3ccc4c(c3)OCO4)cn2c1	?	0.1µM*	0.3µM*	.	0.22µM*	?
Cc1ccc(N2C(=O)c3n[nH]c(C)c3C2c2ccc(C(C)C)cc2)cc1 (stereo not drawn)	.	.	-15%	-16%	.	.
Cc1cc(C)cc(N=C2NC(=O)/C(=C/c3cccs3)S2)c1	3%	-2%	-19%	-22%	1%	1%
CCN(CC)S(=O)(=O)c1ccc(OC)c(NC(=O)CSc2cc(Cl)ccc2Cl)c1	-4%	-12%	-1%	-22%	-2%	-32%
Cc1ccc(Nc2ncccc2C(=O)O)cc1C	?	?	17µM*	19%	?	?
CCc1ccccc1NC(=O)c1cccc(NC(=O)/C=C/c2ccco2)c1	-2%	?	3µM*	11%	1%	?
COc1ccc(Nc2nc(-c3sc(N)nc3C)cs2)cc1	?	22%	13µM*	18%	?	?
O=C(NC(=S)NC(CO)c1ccccc1)c1ccc(F)cc1 (stereo not drawn)	1%	1%	2%	.	1%	4%
CN1C(=O)/C(=C2\SC(N3CCCCCC3)=NC2=O)c2ccccc21	?	3.5µM*	2.7µM*	9%	?	?
CCCn1nc(C(=O)Nc2ccc3nc(N4CCOCC4)sc3c2)ccc1=O	-11%	-19%	-18%	.	-10%	16µM*
COc1ccccc1-c1ccc(SCC(=O)NC2CCCCC2)nn1	-5%	1%	-10%	.	0%	?
COc1ccc(C2=C(N)c3ccccc3C2=O)cc1	13µM*	4.5µM*	11µM*	?	4.5µM*	?

From PubChem
